Drawing on publication PMC7862700, “An all-to-all approach to the identification of sequence-specific readers for epigenetic DNA modifications on cytosine”, this text covers binding signal for 39 sequences.

One test deals with T1, ETV3L (Homo sapiens, UniProt Q6ZN32 1-361).
T1 sequence: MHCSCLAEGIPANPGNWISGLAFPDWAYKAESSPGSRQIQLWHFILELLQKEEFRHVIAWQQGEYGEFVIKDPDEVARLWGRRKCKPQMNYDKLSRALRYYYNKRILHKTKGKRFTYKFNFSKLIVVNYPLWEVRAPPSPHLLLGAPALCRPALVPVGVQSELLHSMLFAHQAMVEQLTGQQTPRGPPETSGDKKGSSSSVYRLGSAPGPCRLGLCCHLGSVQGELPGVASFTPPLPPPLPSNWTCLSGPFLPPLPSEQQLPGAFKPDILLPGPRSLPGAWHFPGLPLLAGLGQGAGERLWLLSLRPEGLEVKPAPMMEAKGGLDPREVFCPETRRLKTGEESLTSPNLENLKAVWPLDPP
Description: DAPPL (digital affinity profiling via proximity ligation, sequencing); 10 mM Tris-HCl pH 7.5, 50 mM NaCl, 1 mM DTT, 4% glycerol, room temperature, 30 min; GST-TFs on glutathione beads, 16-mer random dsDNA library, 0.1% formaldehyde crosslink after washing; high values mean tight binding. The following applies: protein: recombinant; tags: N-terminal GST; dsDNA, one strand shown. In a few lines: (§1)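 Yeast served to express human transcription factors as GST fusions, which were then captured on glutathione beads and labelled with DNA barcodes. Pooled with a tag-only sample, they were incubated with 200 nmole of a 16-mer random double-stranded DNA library for 30 min at room temperature in Tris/NaCl/DTT/glycerol buffer, washed, crosslinked with 0.1% formaldehyde, ligated by proximity, amplified by PCR and sequenced. Dividing each hexamer's read frequency for a factor by its frequency for the tag-only sample gives the binding signal.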
For TACCAT, the binding signal is 1.25 fold enrichment (6-mer frequency, TF over GST control).

In the case of GTTCCT, the binding signal is 1.71 fold enrichment (6-mer frequency, TF over GST control). CCGCCT: the binding signal is 1.49 fold enrichment (6-mer frequency, TF over GST control).

As for AAATTG, the binding signal was 1.29 fold enrichment (6-mer frequency, TF over GST control).

For AAAAAG, the binding signal was 1.26 fold enrichment (6-mer frequency, TF over GST control).

On to TATTTT, for which the binding signal was 1.41 fold enrichment (6-mer frequency, TF over GST control). In the case of CTTCGT, the binding signal was 1.32 fold enrichment (6-mer frequency, TF over GST control). In the case of GTTATT, the binding signal is 1.13 fold enrichment (6-mer frequency, TF over GST control). Still for that read-out and setting: to CCTGCT belongs 1.65 fold enrichment (6-mer frequency, TF over GST control). For the sequence CTAGCA, the binding signal is 1.28 fold enrichment (6-mer frequency, TF over GST control).

Take ATGACC: the binding signal is 1.51 fold enrichment (6-mer frequency, TF over GST control). Turning to CTTCCG, the binding signal was 7.08 fold enrichment (6-mer frequency, TF over GST control).

Take AATGAC: the binding signal was 1.43 fold enrichment (6-mer frequency, TF over GST control). With ACCGAT, the binding signal is 1.11 fold enrichment (6-mer frequency, TF over GST control). For the sequence ATACGA, the binding signal is 1.1 fold enrichment (6-mer frequency, TF over GST control). With TCTCGA, the binding signal is 1.35 fold enrichment (6-mer frequency, TF over GST control). Still for that read-out and setting: under TGACCG stands 1.41 fold enrichment (6-mer frequency, TF over GST control); under TCTGCA, 1.42 fold enrichment (6-mer frequency, TF over GST control).

Regarding TACGAC, the binding signal is 1.22 fold enrichment (6-mer frequency, TF over GST control). With TAAGTA, the binding signal is 1.22 fold enrichment (6-mer frequency, TF over GST control). GTTCTC: the binding signal was 1.35 fold enrichment (6-mer frequency, TF over GST control).

With TTTTAA, the binding signal is 1.28 fold enrichment (6-mer frequency, TF over GST control). ATGCTT: the binding signal is 1.36 fold enrichment (6-mer frequency, TF over GST control).

On to ATCCTG, for which the binding signal is 1.49 fold enrichment (6-mer frequency, TF over GST control).

For ACACTT, the binding signal is 1.64 fold enrichment (6-mer frequency, TF over GST control).

As for ATTCTC, the binding signal is 1.31 fold enrichment (6-mer frequency, TF over GST control). On to TCTTTG, for which the binding signal is 1.24 fold enrichment (6-mer frequency, TF over GST control).

Take CAATTC: the binding signal was 1.27 fold enrichment (6-mer frequency, TF over GST control). TAATTT: the binding signal is 1.48 fold enrichment (6-mer frequency, TF over GST control). On to ACTGAT, for which the binding signal was 1.25 fold enrichment (6-mer frequency, TF over GST control). With TTTTTG, the binding signal is 1.38 fold enrichment (6-mer frequency, TF over GST control). Turning to TTTTCG, the binding signal is 1.41 fold enrichment (6-mer frequency, TF over GST control). For TCGACT, the binding signal is 1.27 fold enrichment (6-mer frequency, TF over GST control). With TTATGT, the binding signal was 1.26 fold enrichment (6-mer frequency, TF over GST control). On the same count and under the same terms, under TTATCT stands 1.44 fold enrichment (6-mer frequency, TF over GST control); under CCGTTC, 1.44 fold enrichment (6-mer frequency, TF over GST control). Take AAACTA: the binding signal is 1.27 fold enrichment (6-mer frequency, TF over GST control). As for TACATG, the binding signal was 1.2 fold enrichment (6-mer frequency, TF over GST control). Same read-out and setting: under GTTGCT stands 1.26 fold enrichment (6-mer frequency, TF over GST control).

Another test addresses T2, ETS2 (Homo sapiens, UniProt P15036 1-469).
T2 sequence: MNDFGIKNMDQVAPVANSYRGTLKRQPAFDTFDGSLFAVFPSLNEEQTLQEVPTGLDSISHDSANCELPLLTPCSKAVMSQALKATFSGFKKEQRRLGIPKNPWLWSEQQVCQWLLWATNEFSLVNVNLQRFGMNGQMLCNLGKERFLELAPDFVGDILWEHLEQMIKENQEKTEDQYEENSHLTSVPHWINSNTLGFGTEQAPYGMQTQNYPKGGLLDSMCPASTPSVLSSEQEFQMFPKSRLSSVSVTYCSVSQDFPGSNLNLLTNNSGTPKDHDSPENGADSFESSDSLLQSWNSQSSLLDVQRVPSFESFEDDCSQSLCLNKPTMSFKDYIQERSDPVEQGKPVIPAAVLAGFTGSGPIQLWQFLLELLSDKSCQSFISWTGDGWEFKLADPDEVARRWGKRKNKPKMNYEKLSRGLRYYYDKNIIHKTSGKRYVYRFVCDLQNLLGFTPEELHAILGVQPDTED
Described as above. The conditions noted are these: protein: recombinant; tags: N-terminal GST; dsDNA, one strand shown. In a few lines: as §1
Turning to TACCAT, the binding signal was 1.22 fold enrichment (6-mer frequency, TF over GST control). For the sequence GTTCCT, the binding signal is 1.75 fold enrichment (6-mer frequency, TF over GST control). On to CCGCCT, for which the binding signal is 1.41 fold enrichment (6-mer frequency, TF over GST control). Take AAATTG: the binding signal is 1.22 fold enrichment (6-mer frequency, TF over GST control). Still for that read-out and setting: under AAAAAG stands 1.23 fold enrichment (6-mer frequency, TF over GST control); under TATTTT, 1.35 fold enrichment (6-mer frequency, TF over GST control). Take CTTCGT: the binding signal was 1.34 fold enrichment (6-mer frequency, TF over GST control).

With GTTATT, the binding signal is 1.14 fold enrichment (6-mer frequency, TF over GST control). In the case of CCTGCT, the binding signal is 1.62 fold enrichment (6-mer frequency, TF over GST control).

CTAGCA: the binding signal was 1.18 fold enrichment (6-mer frequency, TF over GST control). Regarding ATGACC, the binding signal was 1.66 fold enrichment (6-mer frequency, TF over GST control). Still for that read-out and setting: to CTTCCG belongs 8.04 fold enrichment (6-mer frequency, TF over GST control); to AATGAC, 1.45 fold enrichment (6-mer frequency, TF over GST control). Same read-out and setting: to ACCGAT belongs 1.11 fold enrichment (6-mer frequency, TF over GST control). As to ATACGA, the binding signal is 1.17 fold enrichment (6-mer frequency, TF over GST control). For TCTCGA, the binding signal is 1.44 fold enrichment (6-mer frequency, TF over GST control). The same measure, in the same setting: under TGACCG stands 1.55 fold enrichment (6-mer frequency, TF over GST control); under TCTGCA, 1.34 fold enrichment (6-mer frequency, TF over GST control). For TACGAC, the binding signal is 1.27 fold enrichment (6-mer frequency, TF over GST control).
